# Source: PubChem BioAssay AID1117358 (Southern Research Institute, 2015)
# Screen size: about 2,300 compounds; about 160 (7%) were called active. The rule behind the calls is not given here. These entries were drawn from the full list. Results with a measured potency or affinity are listed apart.
# Test: viability loss in Vero cells – cytotoxicity control for Vif-APOBEC3G degradation inhibitor project, dose response (AID 1117358)
# Details: CellTiter-Glo ATP luminescence, 72 h; series mostly up to 40 µM; viability: at the top concentration
row,Structure (SMILES),viability
1,C/C(=N\OC(=O)c1ccc(F)cc1)c1sc(-c2ccccc2)nc1C,95.6% (inactive)
2,Cc1ccc2cc(CN(Cc3nnnn3Cc3ccco3)CC3CCCO3)c(=O)[nH]c2c1C (configuration not stated),101% (inactive)
3,C=CCNc1nc2ccccc2nc1NS(=O)(=O)c1cccs1,92.6% (inactive)
4,COc1ccc(C(=O)NCc2cn3cccc(C)c3n2)cc1OC,98% (inactive)
5,CCOC(=O)C(NC(=O)NC1CCCCC1)(c1ccccc1)C(F)(F)F (configuration not stated),101% (inactive)
6,Cc1cc(C)cc(Nc2ccc(C(=O)O)cc2N)c1,105% (inactive)
7,CCCNC(=S)NC1CCCC1,96.3% (inactive)
8,S=C(Nc1cccc(Cl)c1)NC1CCCCC1,98.6% (inactive)
9,COc1ccc(C(=O)NCc2cccnc2)cc1OC,96.7% (inactive)
10,CC1CCN(C(=O)CCc2nc3cc(S(=O)(=O)N(C)C)ccc3n2C)CC1,96% (inactive)
11,CCOC(=O)c1c(C)[nH]c(C(=O)OCC(=O)N2c3ccccc3CC2C)c1C (configuration not stated),92% (inactive)
12,COc1ccccc1C(=O)Nc1ccc(S(=O)(=O)Nc2cc(C)nc(C)n2)cc1,96.3% (inactive)
13,COc1cc(C(=O)Nc2ccc(S(=O)(=O)NC(C)C)cc2)cc(OC)c1OC,91% (inactive)
14,COc1cc(NC(=O)c2cc3nc(C)cc(C)n3n2)c(OC)cc1Cl,95.1% (inactive)
15,NC(=O)C[C@@H]1N[C@]2(C(=O)Nc3ccccc32)[C@@H]2C(=O)N(c3cc(C(F)(F)F)ccc3Cl)C(=O)[C@H]12,99.7% (inactive)
16,CCc1cc2cc(C)cc(C)c2nc1SCC(=O)N1CCN(C(=O)c2ccco2)CC1,99.1% (inactive)
17,COc1cc(C(=O)OCCN2CCCCC2)ccc1O,101% (inactive)
18,CCN1C(=O)c2ccccc2S(=O)c2ccc(C(=O)NC3CC3)cc21 (configuration not stated),97.5% (inactive)
19,Cc1cccc(C)c1NS(=O)(=O)c1c(C)[nH]c(=O)[nH]c1=O,95% (inactive)

row,Structure (SMILES),viability
1,CC(C)(C)NC(=O)COC(=O)c1cc(S(=O)(=O)N2CCCCC2)ccc1N1CCOCC1,92.4% (inactive)
2,CCN(CC)C(=O)CSCC(=O)Nc1ccccc1,90.6% (inactive)
3,CC(C)(C)OC(=O)N1CCCC1C(=O)N1CCc2ccccc21 (configuration not stated),107% (inactive)
4,CCOC(=O)CSc1nnc(CNC(=O)c2cccs2)n1CCc1ccccc1,103% (inactive)
5,CCN1CCc2c(C#N)c(NCc3ccccc3)nc(N(CC)CC)c2C1,98.3% (inactive)
6,Nn1c(SCC(=O)NC2CCCc3ccccc32)nnc1-c1cccs1 (configuration not stated),109% (inactive)
7,O=C(Cc1cc(=O)[nH]c(=O)[nH]1)NCC1CCCO1 (configuration not stated),98.5% (inactive)
8,O=C(NCc1ccncc1)c1ccc(Cn2cc(C(F)(F)F)ccc2=O)cc1,97.2% (inactive)
9,O=C(NCc1ccccn1)c1ccc(Cn2cc(Br)cn2)o1,98.8% (inactive)
10,O=S(=O)(c1ccc(OCc2nc3ccccc3s2)c(Cl)c1)N1CCOCC1,98.5% (inactive)
11,CCNc1nc(OCCNS(=O)(=O)c2cc(C)ccc2C)nc(N(C)C)n1,82.2% (inactive)
12,CCC(Cc1ccccc1)NC(=O)C1CCN(S(=O)(=O)c2c(C)noc2C)CC1 (configuration not stated),104% (inactive)
13,CC1Cc2ccccc2N1C(=O)C1CCN(S(=O)(=O)Cc2ccccc2)CC1 (configuration not stated),94.6% (inactive)
14,COC(=O)c1ccc(C)c(NS(=O)(=O)c2ccc(NC(C)=O)cc2)c1,89.2% (inactive)
15,O=C(CSc1nncs1)NC(=O)NCc1ccccc1,91.5% (inactive)
16,COc1ccc(S(=O)(=O)N(CC(=O)O)c2ccccn2)cc1,99.8% (inactive)
17,CC(=O)c1ccc(NC(=O)c2ccc3nc(-c4ccco4)c(-c4ccco4)nc3c2)cc1,89.9% (inactive)
18,CCOc1ccc(-n2c(=O)c3c(C)c(C)sc3n(CC(=O)NCc3ccco3)c2=O)cc1,98.6% (inactive)
19,Oc1c(C(c2ccccc2)N2CCN(Cc3ccccc3)CC2)sc2ncnn12 (configuration not stated),97.7% (inactive)

row,Structure (SMILES),viability
1,CCOc1cc(C2NC(=O)NC(O)(C(F)(F)F)C2C(=O)c2ccccc2)ccc1OC (configuration not stated),101% (inactive)
2,COc1ccc(CSc2nnnn2C)cc1F,94.5% (inactive)
3,O=C(Nc1ccc2nc(-c3ccco3)c(-c3ccco3)nc2c1)N1CCCCCC1,105% (inactive)
4,O=C(O)CCN1CCOCC1,99.2% (inactive)
5,O=C(O)c1ccc(S(=O)(=O)c2ccc3c(c2)C(=O)N(Cc2ccco2)C3=O)cc1,101% (inactive)
6,COc1cc(NC(=O)c2nnn(Cc3ccc(SC)cc3)c2N)cc(OC)c1,82.5% (inactive)
7,O=C(CN1C(=O)NC2(CCCCCCC2)C1=O)NCc1cccs1,99.7% (inactive)
8,COCC(=O)Nc1sc2c(c1C(=O)OC)C(C(=O)OC)CC2 (configuration not stated),102% (inactive)
9,COC(=O)Nc1sc2c(c1C(=O)NCc1ccco1)CCCC2,104% (inactive)
10,CCOC(=O)c1cc2sc(C)cc2n1CC(=O)N1CCN(C(=O)c2ccco2)CC1,94% (inactive)
11,O=C(c1ccc2c(c1)OCCO2)C1CCN(C(=O)c2ccc(F)cc2)CC1,111% (inactive)
12,CN(C)c1ccc(/C=N\NC(=O)c2csnn2)cc1,92.2% (inactive)
13,Cc1cc(C(=O)Nc2c(C)cccc2C)n(-c2ccccc2)n1,106% (inactive)
14,CCOC(=O)C1CCN(S(=O)(=O)c2cccc(-c3cn4cccnc4n3)c2)CC1,99% (inactive)
15,COCc1nnc(NC(=O)c2ccc(S(=O)(=O)N(C)C3CCCCC3)cc2)o1,99.6% (inactive)
16,COc1ccc(C(=O)N2CCCN(C)CC2)cc1S(=O)(=O)N1CCCc2ccccc21,90.5% (inactive)
17,O=C(Nc1ccccc1F)c1ccc(S(=O)(=O)NCC2CCCO2)cc1 (configuration not stated),93.5% (inactive)
18,Cc1nnc(NC(=O)c2ccc(S(=O)(=O)N(C)Cc3ccccc3)cc2)o1,96.7% (inactive)
19,CCOC(=O)c1c(-c2cccs2)csc1NC(=O)CC(C)C,95.5% (inactive)
